# Most compounds without a hit are left out; they make up all but 4.2% or so of the library.
# NALP3 yeast inh: NALP3 inhibition in yeast; 330,000 tested, 0.39% active; Yeast reconstituted NLRP3/ASC/caspase-1, beta-gal luminescence, 24 h; AID 2825; inhibition, % at 10 µM;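 active = inhibition of 50% or more; inactive = inhibition below 50%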;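 note: plate controls were induced DMSO wells for no effect and uninduced yeast grown without galactose for full effect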
# NALP1 inh: NALP1 inhibition; S. cerevisiae NALP1/ASC/caspase-1 growth, X-gal OD620, 72 h; AID 2071; 280,000 tested, 0.61% active; inhibition, % at 10 µM; in the data active = inhibition mostly above about 24%, no sharp cut-off; inactive = mostly below about 32%
# tim23-1 inh: growth inhibitors of tim23-1 mutant yeast. inhibition, % at 20 µM. 330,000 tested, 1.3% active. S. cerevisiae tim23-1 growth, BacTiter-Glo luminescence, 24 h. AID 463212;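 active = growth inhibition of the mutant yeast at or above 50%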;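 note: temperature-sensitive mutant grown at 25 °C; plate controls were DMSO-treated mutant yeast for no effect and medium wells lacking yeast for full effect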
# tim10-1 inh: growth inhibitors of tim10-1 mutant yeast | AID 463190 | 330,000 tested, 2.2% active | inhibition, % at 20 µM | S. cerevisiae tim10-1 ts strain growth, BacTiter-Glo, 24 h;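 active = inhibition of at least 40%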;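 note: mutant grown at 25 °C; 0% = DMSO wells with yeast and 100% = wells holding no yeast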
# V-ATPase pHluor: regulators of yeast V-ATPase proton transport | S. cerevisiae, pHLuorin cytosolic pH fluorescence | AID 504577 | 350,000 tested, 0.37% active | response, % at 10 µM; in the data active = response mostly above about 7.3%, no sharp cut-off; inactive = mostly below about 5.4%; note: actives read high
# TIM10 inh: growth inhibitors of TIM10 yeast strain; inhibition, % at 10 µM; 330,000 tested, 1.4% active; S. cerevisiae TIM10 strain growth, BacTiter-Glo luminescence, 24 h; AID 463195;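 active = inhibition of 40% or more at the single tested concentration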;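 note: wild-type TIM10 isogenic control strain grown at permissive 25 °C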
# tim10-1 conf: tim10-1 yeast growth inhibition, confirmed; inhibition, % at 20 µM; AID 463213; shares compounds with tim10-1 inh; S. cerevisiae tim10-1 ts strain growth, BacTiter-Glo, 24 h; 7,400 tested, 56% active;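 active = inhibition of yeast growth at or above a set limit in either of two repeat tests at 20 µM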;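 note: tim10-1 mutant grown at permissive 25 °C to find synthetic lethal compounds; 0% = DMSO yeast wells and 100% = medium wells without yeast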
# Active calls of the source: *; . = no result shown.
SMILES,NALP3 yeast inh,NALP1 inh,tim23-1 inh,tim10-1 inh,V-ATPase pHluor,TIM10 inh,tim10-1 conf
O=C(CN1CCN(S(=O)(=O)c2ccc(Cl)cc2)CC1)Nc1ccc2c(c1)OCO2,10,8,32,34,3,-6,.
C=CC[C@@H]1Cc2c(Br)ccc(Br)c2[C@@H](CC=C)N1,9,9,29,41*,-1,-2,28
CCCCOc1ccc(C(=O)C(CN2CCOCC2)c2ccccc2)cc1 (stereo unspecified),24,-7,1,44*,1,34,35*
Cc1[nH]c(C(=O)O)c(C)c1C(=O)OC(C)C,1,.,10,11,-3,3,.
O=C(NCc1n[nH]c(=S)n1-c1ccc(F)cc1)c1ccc(S(=O)(=O)N2CCCCC2)cc1,16,-14,12,1,1,-4,.
O=C1c2ccccc2S(=O)(=O)N1CC(O)Cn1ccc2ccccc21 (stereo unspecified),21,12,45,42*,-4,23,20
Cc1ccc(-c2csc(NC(=O)CN3CC(C)OC(C)C3)n2)cc1 (stereo unspecified),24,-2,41,40*,-1,26,34*
O=C(COc1cccc(NC(=O)c2ccccc2)c1)c1ccccc1,0,8,9,3,3,-10,.
O=C1CCCN1CCC12CC3CC(CC(C3)C1)C2,28,14,34,41*,-1,12,5
COc1ccc(C2C(=O)N(CCc3ccccc3)CC(=O)N2C2CCCC2)cc1 (stereo unspecified),7,2,33,44*,-4,16,29*
COc1cccc(N2[C@@H](CC(C)=O)c3ccc(/C=C/C(C)=O)cc3S2(=O)=O)c1,11,.,33,44*,2,34,34*
O=C(c1cn(-c2ccccc2)nc1-c1cccc([N+](=O)[O-])c1)N1CCCCC1,4,16,35,48*,1,24,34*
CC(=O)Nc1nc2ccc(C(=O)NC3CCCCC3)cc2s1,18,-54,0,9,0,3,.
Cc1cnc(NC(=O)CCc2ccccc2)s1,14,17,-9,-5,3,3,.
COc1cc2c(cc1OC)CN(C(=O)c1ccncc1)CC2,-14,13,16,12,-1,-8,.
Cc1cc(NC(=O)c2c(F)cccc2Cl)n(-c2nc3ccccc3[nH]2)n1,6,17,37,40*,.,1,30
COc1ccc(OC)c2c(C)c(C)[nH]c12,13,1,27,17,-3,15,.
Cc1cccc(-c2onc3ccc(C(=O)/C=C/N(C)C)cc23)c1,27,16,27,48*,0,12,28
COc1cc(C(=O)/C=C/c2cccnc2)ccc1O,23,19,15,26,-7,7,.
CC(C)CNC(=O)/C(C#N)=C1\N=C(NC(=O)c2ccco2)c2ccccc21,12,10,38,47*,-3,27,-3
O=C(Nc1ccc2c(c1)OCCO2)c1cnc2ccccn2c1=O,25,.,8,14,0,17,.
CC(C)(C)[C@@H]1COC(=O)[C@H](Cc2ccc(F)cc2)C/C=C\C[C@@H](CC(=O)N(CCO)Cc2ccccc2)C(=O)N1,10,.,0,-4,1,5,.
CC1Cc2cc(S(=O)(=O)N3CCCC(C(=O)N4CCCCC4)C3)ccc2N1C(=O)C1CC1 (stereo unspecified),-1,7,27,43*,-2,-6,-27
O=C(NCCC1=CCCCC1)C1CCCN(c2nc3ccccc3o2)C1 (stereo unspecified),19,-3,35,49*,-2,14,35*
CCC(C)(C)C(=O)Nc1ncc(S(=O)(=O)c2ccc([N+](=O)[O-])cc2)s1,15,8,16,42*,-1,16,27
SMILES,NALP3 yeast inh,NALP1 inh,tim23-1 inh,tim10-1 inh,V-ATPase pHluor,TIM10 inh,tim10-1 conf
Cc1ccc(C(=O)Nc2ccc(S(=O)(=O)N3CCOCC3)cc2)cc1Br,20,.,21,8,-4,27,.
CCOC(=O)N1CCC(NC(=O)CC(NS(=O)(=O)c2ccc(Cl)cc2)c2ccco2)CC1 (stereo unspecified),10,9,5,4,3,5,.
CCOC(=O)c1csc(NC(=O)CSc2nnnn2-c2ccc(OC)cc2)n1,0,-7,16,8,.,8,.
O=C1OCCN1C(=O)[C@H]1[C@H](c2ccc(F)cc2)C(c2cccc(Cl)c2)=NN1c1ccc(Br)cc1,.,.,38,24,-3,17,.
CCc1ccc(/C=N/NC(=O)c2cc(-c3ccccc3OC)nc3ccccc23)s1,9,-5,38,25,11,30,.
O=c1c(Cl)c(N2CCN(c3ccc(F)cc3)CC2)cnn1C12CC3CC(CC(C3)C1)C2,11,34,38,48*,-5,30,29
CCc1nn(C(C)C(=O)NC2CCCCCC2)c(=O)c2cc3occc3n12 (stereo unspecified),-3,17,34,41*,-4,4,-7
COc1ccc(S(=O)(=O)N2CCN(CCc3ccccc3)CC2)cc1,30,2,24,6,6,2,.
COc1ccc(-c2oc3ncnc(NCCN4CCOCC4)c3c2-c2ccc(OC)cc2)cc1,12,-2,39,48*,2,38,29*
Cc1cccc(-c2oc3ccccc3c2C#CCCO)c1,23,20,31,45*,5,30,11
CC(C)N1CCC(N2CCN(Cc3ccc(Oc4ncccn4)cc3)CC2CCO)CC1 (stereo unspecified),4,.,13,11,-1,-14,.
FC(F)(F)c1ccc(CSc2nccn2-c2ccccc2)cc1,6,5,10,7,2,6,.
COc1ccc(C(C)=O)cc1CN1C(=O)NC2(CCCC2)C1=O,0,-24,13,-3,1,-9,.
CCCCCc1nnc(NC(=O)C2COc3ccccc3O2)s1 (stereo unspecified),40,-2,50,46*,-2,21,40*
CCOc1ccc(C(C)=O)cc1COc1ccc(-n2cnnn2)cc1,25,16,-6,24,-1,-8,.
CCOC(=O)N1CCC(NC(=O)c2ccc3c(Cl)c4c(nc3c2)CCCC4)CC1,24,24,42,41*,-3,21,17
O=C(Nc1ccc(Cn2cccn2)cc1)c1ccc(COc2ccccc2Br)cc1,22,12,-6,9,5,13,.
CCC(CO)Oc1cc(NCc2ccc(C(C)(C)C)cc2)c2ncn(C(C)C)c2c1 (stereo unspecified),33,.,24,-4,-3,-4,.
COc1cc(/C=N/Nc2ccc(C(F)(F)F)cn2)cc(OC)c1O,29,8,11,5,1,2,.
O=C(Nc1ccccc1Cl)C1CCCN(c2ncnc3c2nc2n3CCCCC2)C1 (stereo unspecified),15,2,40,54*,1,22,12
Cc1ccc(/C=N/c2sc(Cc3ccccc3)c(C)c2C(N)=O)o1,11,36,49,48*,0,33,46*
CCOC(=O)COn1c(=O)c(-c2cc3ccccc3o2)[n+]([O-])c2ccccc21,21,-4,29,44*,-3,7,12
